Reference: PubChem BioAssay AID1508621 (National Center for Advancing Translational Sciences (NCATS), 2021)
Inconclusive results are not listed. Active and inactive are the calls of the source. Calls follow the shape of the dose curve; as a rule, active = well fitted inhibition curve with a large enough effect; inconclusive = small, poorly fitted or top-dose-only effect; inactive = no such curve, though single readings can be large or run the other way.

assay: Confirmatory qHTS for Identification of Small Molecule Inhibitors of Huntingtin Promoter Activity; details: HEK293 HTT promoter firefly luciferase reporter, 24 h; series mostly up to 57.5 µM; activity change, negative = inhibition: at the top concentration; also: nearly all actives have a fitted effect of over 65% in size
How it was run: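 Activity normalized between vehicle control (0%) and zero RLU (-100%) from firefly luminescence (Dual-Glo). Compounds, up to 57.5 uM final, incubated 24 h at 37C on HEK293 reporter cells plated 24 h earlier.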
Potency is read from the fitted curve at half-maximal effect.

Activity change, negative = inhibition, inactive:
CCOc1ccc(Nc2ncnc3c2nc2n3CCCCC2)cc1 -15.8%
CN(C)c1ccc(C(=O)NCCCCCCC(=O)NO)cc1 358%
CC(C)c1ccc(C2=CC(c3cccc(Cl)c3)n3c(nc4ccccc43)N2)cc1 (stereo not drawn) -47.6%
Cc1[nH]c2ccccc2c1CCNCc1ccc(C=CC(=O)NO)cc1 254%
CCc1ccc(NC(=O)Nc2cn(C)c(=O)c3ccccc23)cc1 -22.2%
COC(=O)C1=C(C)NC(C)=C(C(=O)OCC(C)=O)C1c1ccccc1[N+](=O)[O-] (stereo not drawn) 7.3%
CN[C@H]1[C@@H](O)[C@@H]2O[C@@H]3O[C@H](C)CC(=O)[C@]3(O)O[C@@H]2[C@@H](NC)[C@H]1O -9.55%
Cc1ccccc1C(=O)Nc1nc(-c2ccc(Br)cc2)ns1 -40.2%
CCOc1ccc(C(=O)N(Cc2cc(OC)c(OC)c(OC)c2)c2ccccn2)cc1 -18.3%
COc1ccc(Nc2nc(-c3ccc(C)cc3)nc3ccccc23)c(OC)c1 5.08%
C#Cc1cccc(Nc2ncnc3cc(OC)c(OCCCCCCC(=O)NO)cc23)c1 -42.5% [at 115 µM]
CC(C)c1nc2ccc(C(=O)NCCCN3CCN(c4cccc(Cl)c4)CC3)cc2o1 12.1%
Cn1cnc(=N)c2[nH]cnc21 4.3%
N#CCNC(=O)c1ccc(-c2ccnc(Nc3ccc(N4CCOCC4)cc3)n2)cc1 -12.3%
CCOc1ccc(C(=O)NCc2ccc3c(c2)CCN3C(=O)c2ccccc2)cc1 -16.2%
CCOc1ccc(-n2c(/C=C/c3cccc(F)c3)nc3cc(OC)c(OC)cc3c2=O)cc1 -22.7%
Cc1ccc(N2C(=O)C(CC(=O)Nc3ccccc3)N(CCC3=CCCCC3)C2=O)cc1 (stereo not drawn) -1.96%
COc1ccccc1NC(=O)CN1C(=O)C(C)(C)c2ccccc21 -21.9%
CC(=O)c1ccc(NS(=O)(=O)c2ccc3[nH]c(=O)[nH]c3c2)cc1 56.3%
CC(=O)Nc1ccc(S(=O)(=O)Nc2cc(-c3cn4ccccc4n3)ccc2C)cc1 10.7%
O=C(Nc1ccc(Cl)c(Cl)c1)N(Cc1c[nH]c2ccccc12)C1CCCCC1 32.3%
O=C(Nc1cccc(C(=O)N2CCN(c3ccc(Cl)cc3)CC2)c1)c1nsc2ccccc12 -35.8%
COc1ccc(S(=O)(=O)c2cc3cc(C(C)(C)C)cc(O)c3oc2=O)cc1 -18.7%
CO[C@H]1C=CC=C(C)C(=O)NC2=CC(=O)C(NCCN(C)C)=C(C[C@@H](C)C[C@H](OC)[C@@H](O)[C@@H](C)C=C(C)[C@@H]1OC(N)=O)C2=O 10.9%
CCc1c(C)sc2c1CCN(Cc1ccc(F)cc1)C2c1ccccc1 (stereo not drawn) -16.4%

Potency, active:
COC[C@H](NC(=O)c1cnc(C)s1)C(=O)N[C@@H](COC)C(=O)N[C@@H](Cc1ccccc1)C(=O)[C@@]1(C)CO1 0.301 µM
COc1ccccc1N=c1scc(-c2ccc(S(=O)(=O)N3CCCC3)cc2)n1C 4.78 µM
Cc1ccc(C)c(N2CCN(C(=O)c3nn(C)c4c3CS(=O)(=O)c3ccccc3-4)CC2)c1 23.9 µM
COCCn1c2c([n+](Cc3cnccn3)c1C)C(=O)c1ccccc1C2=O 0.0953 µM
CC(C)C[C@@H](C=O)NC(=O)[C@H](CC(C)C)NC(=O)[C@H](CC(C)C)NC(=O)OCc1ccccc1 2.13 µM
CCCCOC(=O)c1ccc(NC(=O)c2sc3nc(C)cc(C)c3c2N)cc1 12 µM
COC(=O)c1c(C)oc2ccc(N(C(=O)c3ccncc3)S(=O)(=O)c3ccc(OC)cc3)cc12 3.79 µM
COc1ccc(-c2nc(CSCC(=O)N3CCN(c4cc(Cl)ccc4C)CC3)c(C)o2)cc1 9.53 µM
O=S(=O)(c1ccc(-c2csc(=Nc3ccc(OC(F)(F)Cl)cc3)n2CCCO)cc1)N1CCCC1 1.9 µM
COc1cc2nc(N3CCCN(C)CC3)nc(NC3CCN(Cc4ccccc4)CC3)c2cc1OC 26.9 µM
O=C(CN(c1cccc(C(F)(F)F)c1)S(=O)(=O)c1ccccc1)Nc1cccc(Cl)c1 26.9 µM
Cc1cc(Nc2cccc(C(F)(F)F)c2)nc2ccc(NC(=O)c3cccnc3)cc12 19 µM
CCCN(c1ccccc1CC)S(=O)(=O)c1ccc2c(c1)CC(C)N2C(=O)C1CC1 (stereo not drawn) 13.5 µM
